# Results filed as inconclusive are left out. Entries that show only a call come without a potency. The source holds several records for some structures; these can differ, active in one and inactive in another. Active and inactive are the calls of the source. The call rests on the fitted dose curve; in most records, active means well fitted cell-killing curve with a large enough effect in the repeat runs; inconclusive means weak or mixed curves; inactive means flat fitted curve, though single readings scatter.
# Test: qHTS assay to identify small molecule antagonists of the estrogen related receptor (ERR) signaling pathway from Tox21 library - cell viability counter screen (AID 1224834); further: nearly all actives have a fitted effect of over 30% in size
# Settings: ERR reporter cells viability, CellTiter-Fluor, 17.5 h; series mostly up to 92.4 µM; viability change, negative = cytotoxic: at the top concentration
# Source text: National Center for Advancing Translational Sciences [NCATS]
# NIH Chemical Genomics Center [NCGC]
# U.S. Environmental Protection Agency [EPA]
# National Institutes of Environmental Health Sciences [NIEHS]
# National Toxicology Program [NTP]
# U.S. Food and Drug Administration [FDA]
# Estrogen related receptors (ERRs), the first orphan nuclear receptors discovered, play an important role in the control of cellular energy metabolism. ERRs are required for high-energy production in response to the environmental challenges. ERR-alpha was also identified as an adverse marker for breast cancer progression; ERR-alpha-positive tumors have a poor prognosis. To screen and to identify environmental compounds that perturb the ERR signaling pathways could provide valuable information for potential therapeutic or preventive measures in the treatment of metabolic disease. To differentiate true ERR antagonists or agonist from cytotoxic substances, the assay is multiplexed with cell viability assay.
# Tox21 Assay Protocol Summary:
# The ERR cells were dispensed at 2,000 cells/5 ul/well in 1536-well white plates using a Multidrop dispenser. After the assay plates were incubated at a 37 C/5% CO2 incubator for 6 hours, 23 nL of compounds dissolved in DMSO, positive and negative controls or DMSO only was transferred to the assay plate by a pin tool. The plates were incubated at 37 C for 17.5 hours. 1 ul/well of CellTiter-Fluor reagent was added into the assay plates using a Flying Reagent Dispenser. After 30-minute incubation at 37 C/5% CO2, the fluorescence intensity in the plates was measured using a ViewLux plate reader.
# Potency means the concentration at half of the fitted maximal effect.
SMILES,Potency,"viability change, negative = cytotoxic"
O=C/C=C/c1ccccc1,inactive,
CNC(=O)O/N=C/C(C)(C)S(C)(=O)=O,inactive,
Nc1ncc([N+](=O)[O-])s1,49 µM (active) and inactive,
O=S(=O)(O)OOS(=O)(=O)O,inactive,
C=CC#N,inactive,
CNC(=O)O/N=C/C(C)(C)SC,inactive,
C/C=C/c1ccc2c(c1)OCO2,inactive,
C=CC(=O)OCC(CC)CCCC (stereo not given),inactive,
CC[N+](=O)[O-],inactive,
CNC(=O)O/N=C(\SC)C(=O)N(C)C,inactive,
CNc1cnn(-c2cccc(C(F)(F)F)c2)c(=O)c1Cl,inactive,
Oc1c(Br)cc(Br)cc1Br,inactive,
CN(C)C(=O)Cl,inactive,
C=C(C)C(=O)OCC(CC)CCCC (stereo not given),55.5 µM (active) and inactive,
Cc1cccc(C)c1N,inactive,
c1ccc2c(c1)CCCC2,inactive,
CN(C)NC(=O)CCC(=O)O,inactive,
CN1C(=O)CCS(=O)(=O)C1c1ccc(Cl)cc1 (stereo not given),inactive,
C=CCN=C=S,inactive,
CC(=O)C1CCOC1=O (stereo not given),inactive,

SMILES,Potency,"viability change, negative = cytotoxic"
FC(F)(F)c1ccc(Cl)cc1,inactive,
CNC(=O)Oc1cccc2ccccc12,inactive,
O=C(O)c1cc(Oc2ccc(C(F)(F)F)cc2Cl)ccc1[N+](=O)[O-],inactive,
CCCOC(=O)c1ccccc1C(=O)OCCC,inactive,
N#CN=C(N)N,inactive,
O=[N+]([O-])c1cc([As](=O)(O)O)ccc1O,60.7 µM (active),
O=C(O)CCCc1ccc(N(CCCl)CCCl)cc1,inactive,
Nc1cccc(Cl)c1,,4.36% (inactive)
COP(=S)(OC)Oc1ccc(SC)c(C)c1,inactive,
CC(=O)/C=C/c1ccccc1,inactive,
CSc1nnc(C(C)(C)C)c(=O)n1N,inactive,
CCSC(=O)N1CCCCCC1,inactive,
N#Cc1ccccn1,inactive,
CC(C)CCCCCCOC(=O)c1ccccc1C(=O)OCCCCCCC(C)C,inactive,
Oc1ccc(Cl)cc1,inactive,
O=C(O)C(Br)Br,inactive,
CCCCCCCCCCCCCCCCCC(=O)O,inactive,
OC[C@@H](O)[C@H]1O[C@@H]2O[C@H](C(Cl)(Cl)Cl)O[C@@H]2[C@H]1O,inactive,
Sc1ccccc1,inactive,
COc1cc(-c2ccc(N)c(OC)c2)ccc1N,52 µM (active),
